Hits are enriched below; roughly 13% of the tested compounds scored in any of these assays.
HCMV inh: human cytomegalovirus inhibition; HFF cells, HCMV-luciferase reporter, 72 h; hits give low values; activity change, negative = inhibition, % at 57.5 µM; 410,000 tested, 4.5% active; AID 1259415; in the data active means activity change below about -60%; inconclusive means no clear call, values can overlap the other calls; inactive means above about -39%
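Inhibition of viral replication was scored as loss of reporter luminescence in HFFs infected with HCMV-luciferase (MOI 1 PFU/cell) for 72 h; compounds tested at 2 doses, normalized to buffer and Salinomycin controls.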
Pf growth 48h: P. falciparum growth inhibition at 48 hours (one generation). 310,000 tested, 5.9% active. P. falciparum luciferase growth in erythrocytes, 48 h. Potency, µM (top dose mostly 28.7 µM), hits mostly inhibitors. AID 504832
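Growth was read as firefly luciferase luminescence after a 48 h, 37 C, 5% CO2 exposure of compounds to reporter-bearing P. falciparum cultures (0.1% parasitemia, 2% hematocrit final) in Albumax-supplemented RPMI 1640.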
HCV inh: HCV inhibition; 340,000 tested, 3.4% active; Potency, µM (titrated, usually from 41.8 µM), usual class: inhibitors; Huh7.5.1 HCVcc-Cre infection, luciferase reporter, 44 h; AID 651820
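1,000 cells/well; 4 h culture; + compound; + HCVcc-Cre (~0.5 moi); 44 h; luciferase substrate, RT 15 min; read 15 sec.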
Pf growth 96h: P. falciparum growth inhibition at 96 hours; P. falciparum luciferase reporter growth, 96 h; Potency, µM (series often up to 28.7 µM), usual class: inhibitors; 320,000 tested, 6.9% active; AID 504834
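Luminescence readout: decreased luciferase signal marks inhibited growth of reporter-expressing P. falciparum in infected red cells (2% hematocrit, 0.05% parasitemia final), exposed to compound two generations (96 h, 37 C, 5% CO2).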
Hits are given with their value; – = inactive; ? = inconclusive; · = not tested or not shown; [ ] = dose if it differs, or a comment. Unless noted, the call rests on the fitted dose curve; in most records, active means well fitted inhibition curve with a large enough effect; inconclusive means small, poorly fitted or top-dose-only effect, or another doubt; inactive means no such curve, though single readings can be large or run the other way.

SMILES	HCMV inh	Pf growth 48h	HCV inh	Pf growth 96h
COc1ccc(C2=[N+](C)CCn3cccc32)c(OC)c1	-96	2.1µM	–	1µM
COc1ccnc(Oc2ccccc2)c1C(=O)N/C=N/OCc1ccccc1	–	–	–	–
O=C(c1ccccc1)N1N=C(c2ccccc2O)CC1c1ccccc1 (configuration not stated)	–	5.9µM	–	?
CCC1(c2cccc(O)c2)CCCCN(C)C1 (configuration not stated)	-68	–	–	–
COc1ccccc1CNC(=O)C1CCN(Cc2nc(-c3ccc(Cl)cc3)oc2C)CC1	–	·	·	·
Cc1ccc(CNC(=O)CCc2nnc3n(C)c(=O)c4sccc4n23)cc1	–	·	·	·
O=C(Cn1nnc(-c2ccc(F)cc2)n1)N1CCCCC1	–	–	–	–
Cc1ccc(NC(=O)COc2ccc3oc4c(c3c2)CCCC4)c(C)c1	–	·	·	·
CC(C)COc1ccc(-c2nnc(-c3ccncc3)o2)cc1	–	–	?	–
C/C(=N\NC(=S)Nc1c(C)cccc1C)c1ccc(OC(F)F)cc1	-86	–	?	?
CCc1cc(CNC(=O)CC2C(=O)NCCN2Cc2ccc(-c3ccccc3)cc2)on1 (configuration not stated)	?	–	–	2.1µM
COc1ccc(C(=O)O/N=C(\N)c2ccncc2)cc1OC	–	?	–	?
CCN1C(=O)[C@H]2[C@@H](c3ccc(-c4ccc(Cl)c(Cl)c4)c(OC)c3)N[C@@](Cc3ccccc3)(C(=O)OC)[C@H]2C1=O	–	2.94µM	–	3.7µM
COC(=O)c1cc(S(=O)(=O)N2CCN(c3ccc(OC)cc3)CC2)c[nH]1	–	·	·	·
COc1ccc(CNC(=O)c2cn(Cc3ccc(S(=O)(=O)N(C)C)cc3)c(=O)s2)cc1	-81	·	·	·
CCc1ccccc1NC(=O)Cn1cc2c(n1)CCC(C)C2 (configuration not stated)	–	·	·	·
O=C(NC1CCCCC1)C(c1ccc(F)cc1)N(Cc1ccco1)C(=O)c1ccccn1 (configuration not stated)	?	?	–	–
Cc1ccc(S(=O)(=O)N2CCCCC2)cc1NC(=O)c1ccc2c(=O)n3c(nc2c1)CCCCC3	–	–	11.2µM	?
COc1ccc(CC(=O)N2CC(=O)Nc3ccc(F)cc3C2c2ccccc2)cc1 (configuration not stated)	–	·	·	·
COC(=O)c1cc2occc2n1Cc1ccc(F)cc1Cl	–	·	·	·
CC(C)C(=O)NC(c1ccc(Cl)cc1Cl)c1ccc2cccnc2c1O (configuration not stated)	-104	?	2.2µM	?
CC1=C(CO)C(=O)OC([C@@H](C)C2CC[C@H]3C4C[C@H]5O[C@]56[C@@H](O)C=CC(=O)[C@]6(C)C4CC[C@]23C)C1 (some centres not stated)	-107	8.3µM	?	–
CC(C)CCNC(=O)C1CCN(c2nnc(-n3cccc3)s2)CC1	–	–	?	–
COc1ccc([C@@H]2[C@@H]3C(=O)N(C(C)(C)C)C(=O)[C@@H]3[C@]3(Cc4ccccc4)C(=O)N(c4ccc(C)cc4)C(=O)N23)cc1	–	?	–	?
Cc1ccc(NC(=O)c2ccccc2NS(=O)(=O)c2ccc(F)cc2)cc1S(=O)(=O)N1CCCCC1	-98	13µM	?	12µM
SMILES	HCMV inh	Pf growth 48h	HCV inh	Pf growth 96h
Cc1cc(Cl)ccc1NC(=O)CN1C(=O)CSc2ccc(S(=O)(=O)N(C)C)cc21	–	·	·	·
Cc1cc(C(=O)NCc2cccc(Br)c2)c2c(C)nn(-c3ccccc3)c2n1	–	·	·	·
Cc1cc(C)n(CC(O)COCc2ccccc2)n1 (configuration not stated)	–	–	–	12µM
Cc1ccccc1Cn1c(-c2ccc(=O)[nH]c2)nc2ccccc21	–	11.7µM	–	7.38µM
CC/C(C)=N\Nc1nc(-c2cc3cc(OC)ccc3oc2=O)cs1	–	–	8.91µM	–
COc1ccc(C)cc1Nc1nc(-c2c[nH]c3ccccc23)cs1	–	?	?	2.1µM
O=C(CNCC1CCCO1)Nc1ccc([N+](=O)[O-])cc1C(=O)Nc1ccccc1F (configuration not stated)	–	?	–	5.9µM
C#CCN1CC(COc2ccccc2)Oc2cccc(Oc3ccc(SC)c(C)c3)c2S1(=O)=O (configuration not stated)	–	·	·	·
CC(C)COc1ccc(CN=C(N)N=C(N)N)cc1Cl	-76	2.9µM	?	?
CCCCNC(=O)c1nc2ccc(Br)cc2nc1-c1cccc(Br)c1	–	·	·	·
COc1ccc(/C=C/C(=O)c2cc(Cl)cc(Cl)c2O)c(OC)c1	?	–	?	–
CCOc1ccccc1CNCc1ccc(F)cc1	?	–	–	–
Nc1c(C(=O)Nc2ccccc2)sc2nc3c(c(-c4ccco4)c12)CCC3	–	?	10µM	?
Cc1ccc(C(OCC(O)CNCc2ccc(F)cc2)c2ccccc2)cc1 (configuration not stated)	-102	·	8.9µM	4.7µM
Cc1ccc(/C=c2\sc3nc(-c4cccnc4)nn3c2=O)cc1	–	–	–	?
CC(=O)/C(=N\Nc1ccc(Cl)cc1)Sc1nnc(-c2ccccc2)n1-c1ccccc1	–	–	–	15µM
COc1cccc(-c2nc(N3CC(C)CC(C)C3)c3ccccc3n2)c1O (configuration not stated)	–	?	14.1µM	13.1µM
CCC1=C(OC(=O)N(CC)CC)N2C(=O)OC(=NCCOC)[C@]2(Cc2ccccc2)[C@H]2C1=CC[C@H]1C(=O)N(C)C(=O)[C@H]12	–	10µM	–	?
O=C(c1ccccc1Br)N(Cc1ccco1)Cc1ccco1	–	·	·	·
CC1CCN(c2nc3ccc(C(=O)NCc4ccc(Cl)cc4)cc3s2)CC1	–	·	·	·
COc1ccc(N(CC(=O)Nc2ccc3c(c2)OCO3)S(=O)(=O)c2ccccc2)c(OC)c1	-68	?	?	–
Cc1ccc(-c2nn3c(C)nnc3c3ccccc23)cc1S(=O)(=O)N1CCN(CCO)CC1	–	?	–	?
COc1cccc(NC(=O)NCCc2ccc(Cl)cc2)c1	–	?	–	–
Cc1cccc(OCC(=O)N(Cc2cccc(Cl)c2)Cc2ccco2)c1C	–	·	·	·
CCN(CC)c1ccc(NC(=O)CN2CCN(S(=O)(=O)c3ccc(C(C)C)cc3)CC2)cc1	–	·	·	·
CCOC(=O)[C@@H]1[C@H]2COc3ccc(Br)cc3[C@@H]2N2C(=O)N(c3ccc(F)cc3)C(=O)[C@]12C	?	?	–	?
O=C(OCc1nnc(-c2ccc(Cl)cc2)o1)c1ccncc1	–	–	–	–
CC1CN(S(=O)(=O)c2cccc(C(=O)NCCC3=CCCCC3)c2)CC(C)O1 (configuration not stated)	–	?	?	?
O=C1C2=C(Nc3ccccc3SC2c2ccccc2C(F)(F)F)c2ccccc21 (configuration not stated)	-94	·	·	·
